Experimental data published in the supplement of paper PMC10338343.
± gives the standard deviation.

Tested on: MILI (PIWIL2) piRISC loaded with piRNA #1 (26 nt)
Assay: pre-steady-state target cleavage rate (min^-1); guide: piRNA #1 5'p-UGAGGUAGUAGGUUGUAUAGUAUCCA; MIWI and MILI are mouse PIWI proteins and EfPiwi is from a freshwater sponge; tags in brackets are library labels; higher = faster piRNA-guided slicing of the target
Settings: auxiliary factor: 500 nM mouse GTSF1
Procedure, shortened: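 The pre-steady-state cleavage rate came from a burst-and-steady-state fit to pooled data from three Cleave-'n-Seq trials, in which uncleaved targets were sequenced and normalised to depth and to weakly complementary targets. Each reaction held 0.1 nM transcribed, DNA-blocked target RNA library and 1 nM active affinity-purified piRISC carrying one synthetic guide, with or without 500 nM GTSF1 partner protein, in HEPES–potassium acetate buffer at 33 °C for 0–8 or 0–960 min. k3 was capped at 0.0001 min^-1.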

Row | Sequence | pre-steady-state target cleavage rate
1 | GGAGACCUAUGAAUACAAGCUAGUACCUCA | 0.0081 ± 0.0031
2 | GGAGACGAUACUAUACAACCUACUACCACA | 0.185 ± 0.018
3 | GGAGACCUAUGAUAACAACCUACUACCUCG [g2:g16:cont:t1G] | 0.00536 ± 0.0027
4 | GGAGACCUAACUAUACAACCUACUGACCUCA | 0.163 ± 0.04
5 | GGAGACCAUACUUUACAACCUACUACCACA | 0.226 ± 0.023
6 | GGAGUGGAUACUAUACAACCUACUUGGUCA | < 0.0001
7 | GGAGACCUAACUAUACUUGCUACUACCUCA | 0.0149 ± 0.0044
8 | GGAGACCUAUCUAUACUACCUACUAGCUCA | 0.0698 ± 0.014
9 | GGAGACCUAACUAUUCAACCUACUACCUGA | 0.0858 ± 0.03
10 | GGAGACCUAUCUAUACAACCUACUACGACA | 0.0627 ± 0.01
11 | GGAGACCUAUCUUUACAACCUAGUACCUCA | 0.00897 ± 0.003
12 | GGAGACCUAUGAUAUGUACCUACACCUCA | < 0.0001
13 | GGAGACGAUAGUAUACAAGCUACUACCUCA | 0.176 ± 0.016
14 | GGAGACCUAUGAAUACAAGCUACUACCACA | 0.0366 ± 0.0055
15 | GGAGACCAUACUAUAGAAGCUACUACCUCA | 0.0882 ± 0.013
16 | GGAGACCUUACUAUACAACCUACUAUCCUCA | 0.194 ± 0.022
17 | GGAGACCUAUGAAUACAACCUACCUACCUCA | 0.0088 ± 0.0035
18 | GGAGACCUAUGAAUACAACCUUCUACCUCA | 0.00275 ± 0.0024
19 | GGAGACGUUACUAUACAACCUACUUCCUCA | 0.0496 ± 0.013
20 | GGAGACGUUACUAUACAUCCUACUACCUCA | 0.293 ± 0.018

Row | Sequence | pre-steady-state target cleavage rate
21 | GGAGACCAUACUAUACAACCUACUACCACA | 0.231 ± 0.029
22 | GGAGACCUAAGUAUACAUCCUACUACCUCA | 0.0911 ± 0.0089
23 | GGAGACCAUACUAAAGAACCUACUACCUCA | 0.11 ± 0.012
24 | GGAGACCUAUGUAUACAACCUACUACCUGCA | 0.0635 ± 0.011
25 | GGAGACCUAUGAUAUGUACCUACUAACUCA | < 0.0001
26 | GGAGACCUAUCUAUACAACCUACCACCUCA | 0.0927 ± 0.018
27 | GGAGACCUAUGAACUACAACCUACUACCUCA | 0.00389 ± 0.0029
28 | GGAGACCUAACUAUACUACCUUCUACCUCA | 0.00544 ± 0.0042
29 | GGAGACCUAACUAUACUACCUACAACCUCA | 0.0957 ± 0.018
30 | GGAGACGAUUCUAUACAACCUACAACCUCA | 0.164 ± 0.013
31 | GGAGACCUAUGUAUACAACCUACAACCUCA | 0.0609 ± 0.0082
32 | GGAGUGGAUUCUAUACAACCUACUACCACA | 0.121 ± 0.011
33 | GGAGACCUAACUAUACAACCUACAACCACA | 0.0203 ± 0.012
34 | GGAGACCUAUGAUUACAACCUACUAUCCUCA | 0.00664 ± 0.0027
35 | GGAGUGGAUACAAUACAACCUACAACCUCA | 0.0772 ± 0.01
36 | GGAGACCUAUCUCAUACAACCUACUACCUCA | 0.0664 ± 0.01
37 | GGAGACCUAUGAUAUCUACCUACUACGUCA | < 0.0001
38 | GGAGACCUAUGAUAUGUUGCUACUACCUCCA | < 0.0001
39 | GGAGACGAAACUAUAGAACCUACUACCUCA | 0.146 ± 0.014
40 | GGAGACCUAUCUAUACAACCUAUCUACCUCA | 0.0483 ± 0.0065
